From ChEMBL document CHEMBL3988442, “University of Dundee, Small-Polar-MMV Screening Library” (2021) come the findings set out here.

Measured potencies and affinities stand elsewhere.

Protein translocase subunit SecA (Escherichia coli (strain K12)), sequence (P10408 whole entry): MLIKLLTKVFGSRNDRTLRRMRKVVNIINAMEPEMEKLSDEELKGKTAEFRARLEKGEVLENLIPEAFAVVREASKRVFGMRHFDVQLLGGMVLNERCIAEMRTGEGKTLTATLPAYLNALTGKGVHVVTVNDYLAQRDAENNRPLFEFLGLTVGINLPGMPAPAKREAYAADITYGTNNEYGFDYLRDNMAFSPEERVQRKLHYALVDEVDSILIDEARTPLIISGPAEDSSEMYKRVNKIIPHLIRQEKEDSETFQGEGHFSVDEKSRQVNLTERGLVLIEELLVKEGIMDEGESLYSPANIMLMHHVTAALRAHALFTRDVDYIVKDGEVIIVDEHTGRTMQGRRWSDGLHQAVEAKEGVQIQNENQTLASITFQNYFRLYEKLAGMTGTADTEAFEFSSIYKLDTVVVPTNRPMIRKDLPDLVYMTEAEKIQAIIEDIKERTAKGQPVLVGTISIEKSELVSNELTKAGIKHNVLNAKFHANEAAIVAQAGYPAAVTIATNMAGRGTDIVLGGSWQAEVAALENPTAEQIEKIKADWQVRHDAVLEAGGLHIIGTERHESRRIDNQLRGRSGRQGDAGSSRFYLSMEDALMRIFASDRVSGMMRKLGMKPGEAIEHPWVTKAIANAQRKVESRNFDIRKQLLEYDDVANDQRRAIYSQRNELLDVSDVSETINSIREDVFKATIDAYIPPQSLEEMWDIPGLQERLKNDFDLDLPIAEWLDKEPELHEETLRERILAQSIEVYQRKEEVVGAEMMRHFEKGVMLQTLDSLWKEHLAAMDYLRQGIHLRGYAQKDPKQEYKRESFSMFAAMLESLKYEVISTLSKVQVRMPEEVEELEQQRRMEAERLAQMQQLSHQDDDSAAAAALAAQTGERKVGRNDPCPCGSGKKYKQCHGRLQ

This assay addresses Protein translocase subunit SecA (Escherichia coli (strain K12)) (UniProt P10408). Briefly: Assay to Identify E. coli SecA ATPase Inhibitors. To be noted: 30 µM. More on the design: scale not given: direction of the effect not stated beside the values. Format: functional.
On to `O=C(c1cnccn1)N1CCN(Cc2ccncc2)c2ncccc2C1`, for which the Percent Effect was -1.27%. For `CS(=O)(=O)N1CCCCCC1C1CCN(c2ncccn2)CC1` (centres undefined) the value was -4.78%. For `Cc1noc([C@@H]2CC[C@@H]3[C@@H](CCN3S(=O)(=O)c3cccnc3)O2)n1` the value was -1.26%. For `COc1ccc(-c2noc(C(=O)NCCN3CCCCC3)n2)cc1OC` the value was -7.28%. With `CNC(=O)[C@H]1C[C@H]2OCC[C@H]2N(Cc2ccc(C)o2)C1`, the Percent Effect was -0.274%. For `N#Cc1ccc(F)c(CN2CCCC2Cn2cccn2)c1` (centres undefined) the value was -4.03%; for `CC(C)CN1CCC(c2nc3c([nH]2)CC(C)(C)CNC3=O)C1` (centres undefined), 3.37%; for `CSc1cc2c(cc1NC(=O)NCC(C)(C)C(N)=O)OCCO2`, -3.46%.

`CC(C)C1CN(C(=O)c2ccc(C(N)=O)cc2)CCS1` (centres undefined): the Percent Effect is -4.2%. Turning to `Cc1ccc(-c2cc(CNC(=O)N3CCOC(C)C3)on2)cc1` (centres undefined), the Percent Effect came out at 0.724%. For `Cn1cc(N2CC3(CCN(Cc4cccs4)CC3)OCC2=O)cn1` the value was -0.959%; for `CCc1noc(C2CCN(C(=O)CCn3nc(C)cc3C)CC2)n1`, -4.24%. For `NC(=O)COc1cccc(C(=O)N2CCCC(n3ccnc3)C2)c1` (centres undefined) the value was -0.383%.

For `CCCc1cc(C(=O)N(C)Cc2cccc3ncccc23)n(C)n1`, the Percent Effect was -4.03%. For `CCOCC1CN(Cc2ccoc2)Cc2nn(CC3CC3)cc21` (centres undefined) the value was -7.41%; for `Cn1nc(C2CCCN(Cc3ccsc3)C2)c2nccnc21` (centres undefined), -0.97%.

As to `CCS(=O)(=O)N1CCOC2(CCCN(c3ccc(C)nn3)C2)C1` (centres undefined), the Percent Effect is -0.413%.

Take `CCN(CCC(F)(F)F)C(=O)Nc1cccc(N2CCOCC2)c1`: the Percent Effect was -2.27%. For `Cc1nn(C)cc1CN1CCC(C2Nc3ccccc3S(=O)(=O)N2)CC1` (centres undefined) the value was -3.36%.
